A short description of test [1]: anti-His antibody binders, primary screen, artefact control for SMM control protein annotation, biochemical, small-molecule microarray, 635 nm fluorescence (AID 1128).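 Note: score merges feature fluorescence with signal-to-noise for each printed compound spot.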 To be noted: anti-His Alexa647 antibody binding, higher = more signal.
For test [2], the system named is Human papillomavirus type 1a E7 protein (residues 1-88). Put plainly: HPV1a E7 small-molecule binders, primary screen, biochemical, small-molecule microarray, residues 1-88, 635 nm (AID 1129). The note with it: small-molecule microarray binding, fluorescence 635 nm; higher = more signal.
The target of test [3] is Focal adhesion kinase 1 (Homo sapiens) (UniProt Q05397). Briefly: small-molecule microarray binders of FAK, primary screen, biochemical, 635/667 nm fluorescence, BSA, DTT (AID 1130).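 Note: composite of spot emission at 667 nm and signal to noise over triplicate slides.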 The note with it: PTK2 binding, 635 nm fluorescence, higher = more signal.
Chain of Focal adhesion kinase 1 (Homo sapiens) (Q05397 whole entry, looked up): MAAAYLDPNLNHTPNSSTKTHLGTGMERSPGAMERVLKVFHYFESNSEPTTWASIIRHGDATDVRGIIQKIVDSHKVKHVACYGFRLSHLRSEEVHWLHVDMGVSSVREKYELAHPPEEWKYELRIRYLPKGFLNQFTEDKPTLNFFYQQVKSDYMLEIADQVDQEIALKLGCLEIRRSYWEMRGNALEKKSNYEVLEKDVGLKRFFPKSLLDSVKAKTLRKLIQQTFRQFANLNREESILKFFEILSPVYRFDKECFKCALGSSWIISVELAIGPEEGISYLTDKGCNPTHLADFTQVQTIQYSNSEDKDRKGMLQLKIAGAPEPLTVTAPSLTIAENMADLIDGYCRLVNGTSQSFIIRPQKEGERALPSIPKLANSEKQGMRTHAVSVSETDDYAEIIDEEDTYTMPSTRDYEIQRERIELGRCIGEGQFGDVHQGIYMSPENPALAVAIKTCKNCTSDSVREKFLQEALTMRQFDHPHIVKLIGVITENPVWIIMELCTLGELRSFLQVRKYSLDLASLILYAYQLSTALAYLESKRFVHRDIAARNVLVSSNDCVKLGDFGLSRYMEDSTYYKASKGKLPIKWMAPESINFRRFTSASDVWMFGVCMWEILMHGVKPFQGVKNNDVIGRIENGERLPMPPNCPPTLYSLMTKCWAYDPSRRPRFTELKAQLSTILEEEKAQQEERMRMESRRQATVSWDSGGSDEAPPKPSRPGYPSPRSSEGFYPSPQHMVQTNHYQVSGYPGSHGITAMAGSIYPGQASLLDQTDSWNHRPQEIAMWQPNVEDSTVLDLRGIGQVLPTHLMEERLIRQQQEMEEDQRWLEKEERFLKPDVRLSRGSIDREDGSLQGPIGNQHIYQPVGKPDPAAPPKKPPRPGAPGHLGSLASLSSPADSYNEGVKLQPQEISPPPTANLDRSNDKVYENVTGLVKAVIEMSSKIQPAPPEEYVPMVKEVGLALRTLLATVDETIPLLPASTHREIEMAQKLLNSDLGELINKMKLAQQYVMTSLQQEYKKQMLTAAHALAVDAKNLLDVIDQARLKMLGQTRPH
The test system of test [4] is Fibrinogen (Alexa647-labelled). Put plainly: fibrinogen binders on compound microarrays, profiling panel, artefact control for SMM control-protein annotation, biochemical, small-molecule microarray, 635/667 nm fluorescence (AID 1131).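 Note: z-score merges 667 nm fluorescence with per-spot signal-to-noise over triplicate slides.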 To be noted: fibrinogen-A647 binding fluorescence, higher = more signal.
In test [5] the target is Follistatin (Homo sapiens) (UniProt P19883). Put plainly: follistatin binders on small-molecule microarrays, primary screen, biochemical, small-molecule microarray, 635/667 nm fluorescence (AID 1132). To be noted: FST binding, 635 nm fluorescence, higher = more signal.
Chain of Follistatin (Homo sapiens) (P19883 whole entry, looked up): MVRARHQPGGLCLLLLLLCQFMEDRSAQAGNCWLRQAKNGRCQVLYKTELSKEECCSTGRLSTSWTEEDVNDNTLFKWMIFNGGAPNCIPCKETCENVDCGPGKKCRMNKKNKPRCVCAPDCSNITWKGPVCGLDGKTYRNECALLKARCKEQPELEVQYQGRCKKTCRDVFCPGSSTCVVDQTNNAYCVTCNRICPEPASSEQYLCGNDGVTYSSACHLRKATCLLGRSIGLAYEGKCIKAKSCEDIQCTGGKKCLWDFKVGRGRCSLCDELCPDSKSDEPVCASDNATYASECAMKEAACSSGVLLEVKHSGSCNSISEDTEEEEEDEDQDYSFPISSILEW
The target in test [6] is Fibroblast growth factor 2 (Homo sapiens) (UniProt P09038). Put plainly: FGF2 binders on small-molecule microarrays, primary screen, biochemical, small-molecule microarray, 635/667 nm fluorescence (AID 1133). To be noted: small-molecule microarray binding, FGF2, fluorescence 635/667; higher = more signal.
Chain of Fibroblast growth factor 2 (Homo sapiens) (P09038 whole entry, looked up): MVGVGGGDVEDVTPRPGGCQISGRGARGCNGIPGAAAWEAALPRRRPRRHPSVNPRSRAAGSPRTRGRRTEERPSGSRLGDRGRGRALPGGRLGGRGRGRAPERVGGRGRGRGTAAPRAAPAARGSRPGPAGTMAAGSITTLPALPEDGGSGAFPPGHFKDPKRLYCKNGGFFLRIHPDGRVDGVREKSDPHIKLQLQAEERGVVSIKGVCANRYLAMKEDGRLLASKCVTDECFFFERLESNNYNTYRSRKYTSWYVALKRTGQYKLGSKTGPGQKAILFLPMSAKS
A short description of test [7]: mitochondrial membrane potential change in A549 cells, profiling panel, cell-based, JC-1 fluorescence, basal, 24 h, 100 nL (AID 1138).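 Note: A549 lung adenocarcinoma cells under basal conditions with no added stimulus; test concentration not given here.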 To be noted: higher = more signal.
The test system of the next test is Lefty1. Put plainly: Lefty1 binders on small-molecule microarrays, primary screen, biochemical, small-molecule microarray, 635/667 nm fluorescence (AID 1139). The note with it: small-molecule microarray binding, fluorescence 635/667; higher = more signal.
Test [8] concerns wheat germ agglutinin (Triticum aestivum), Alexa647-labelled. Put plainly: wheat germ agglutinin binders on compound microarrays, profiling panel, artefact control for SMM control-protein annotation, biochemical, small-molecule microarray, 635/667 nm fluorescence (AID 1140).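 Note: score merges 667 nm feature emission with signal to noise over triplicate slides.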 To be noted: WGA-A647 binding, 635 nm fluorescence, higher = more signal.
In test [9] the target is Luciferin 4-monooxygenase (Photinus pyralis) (UniProt P08659). Put plainly: firefly luciferase enzyme inhibitors, primary screen, biochemical, luminescence, purified enzyme, 2006 set (AID 1141).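 Note: cell-free assay with purified firefly luciferase at 100 ng per well in PBS; test concentration not given here.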 To be noted: SteadyGlo luminescence, 30 min, higher = more signal, called active from +8 up or from −8 down.
Chain of Luciferin 4-monooxygenase (Photinus pyralis) (P08659 whole entry, looked up): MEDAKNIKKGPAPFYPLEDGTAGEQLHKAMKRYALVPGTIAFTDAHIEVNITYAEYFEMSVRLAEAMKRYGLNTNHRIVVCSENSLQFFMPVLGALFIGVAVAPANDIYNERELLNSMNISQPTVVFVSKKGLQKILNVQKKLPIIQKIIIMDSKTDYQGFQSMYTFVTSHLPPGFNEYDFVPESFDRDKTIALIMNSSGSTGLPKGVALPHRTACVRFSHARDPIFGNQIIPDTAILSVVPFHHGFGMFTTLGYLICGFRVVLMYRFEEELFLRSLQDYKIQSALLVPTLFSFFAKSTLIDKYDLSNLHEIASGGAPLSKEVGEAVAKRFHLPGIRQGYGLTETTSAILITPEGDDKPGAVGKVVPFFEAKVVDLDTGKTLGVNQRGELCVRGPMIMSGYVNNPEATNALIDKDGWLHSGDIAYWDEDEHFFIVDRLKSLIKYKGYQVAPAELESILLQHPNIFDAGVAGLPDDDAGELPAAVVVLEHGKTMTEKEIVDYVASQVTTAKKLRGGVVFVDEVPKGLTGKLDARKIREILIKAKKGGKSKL
In test [10] the test system is Wnt5a (protein binding on small-molecule microarray). Put plainly: Wnt5a binders on small-molecule microarray, primary screen, biophysical, 635/667 nm fluorescence (AID 1142).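 Note: fluorescence read at 667 nm with signal to noise per printed feature.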 To be noted: 635 nm fluorescence, higher = more signal.
Test [11] can be described thus: cell viability in Huh7 cells, primary screen, cytotoxicity control for HCV replication inhibitor project, CellTiter-Glo luminescence, basal, 48 h (AID 1143).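 Note: Huh7 hepatoma cells carrying a hepatitis C replication reporter with no stimulus; test concentration not given here.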 The note with it: Huh7 HCV replicon, higher = more signal, called active from +8 up or from −8 down. Background: ATP-based viability assays read luminescence as a measure of living cells.
A short description of test [12]: P. aeruginosa biofilm formation inhibitors, primary screen, PAO1 strain, BacTiter-Glo luminescence, LB-PBS (AID 1144). To be noted: 12 h, higher = more signal.
Test [13] in a line: CREB reporter modulators without forskolin, primary screen, cell-based, PC12, CRE-LacZ reporter, unstimulated (AID 1145). To be noted: no forskolin, luminescence, 4.5 h, higher = more signal, called active from +8 up or from −8 down.
Test [14] in a line: CREB reporter modulators under forskolin, primary screen, cell-based, PC12, CRE-LacZ reporter, forskolin-stimulated (AID 1146).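 Note: PC12 cells with 6xCRE LacZ reporter stimulated by forskolin 10 µM; beta-galactosidase reporter signal reflecting CREB driven transcription.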 The note with it: luminescence, 4.5 h, higher = more signal, called active from +8 up or from −8 down.
The target in test [15] is Streptavidin (Streptomyces avidinii) (UniProt P22629). Put plainly: streptavidin binders on small-molecule microarray, primary screen, artefact control for SMM compound annotation, biophysical, 635/667 nm fluorescence (AID 1147).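 Note: signal reflects streptavidin binding to arrayed compounds as a control protein.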 The note with it: streptavidin binding, higher = more signal.
Chain of Streptavidin (Streptomyces avidinii) (P22629 whole entry, looked up): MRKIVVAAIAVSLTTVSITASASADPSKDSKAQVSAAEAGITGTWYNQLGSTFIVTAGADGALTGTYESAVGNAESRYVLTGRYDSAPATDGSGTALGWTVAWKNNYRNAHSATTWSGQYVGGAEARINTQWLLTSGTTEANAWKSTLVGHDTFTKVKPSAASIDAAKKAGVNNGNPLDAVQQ
Test [16] is described as follows: small-molecule binders of probe aInhba, primary screen, biochemical, small-molecule microarray, 635/667 nm fluorescence (AID 1148).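 Note: score merges 667nm spot fluorescence with signal-to-noise for antibody binding to printed compounds.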 The note with it: higher = more signal.
Test [17] deals with Torsin-1A (Homo sapiens) (UniProt O14656). Briefly: torsin A binders from cell lysate, primary screen, small-molecule microarray, wild-type, 635/667 nm (AID 1149). To be noted: COS7 hTOR1A-WT lysate, 635 nm fluorescence, higher = more signal.
Chain of Torsin-1A (Homo sapiens) (O14656 whole entry, looked up): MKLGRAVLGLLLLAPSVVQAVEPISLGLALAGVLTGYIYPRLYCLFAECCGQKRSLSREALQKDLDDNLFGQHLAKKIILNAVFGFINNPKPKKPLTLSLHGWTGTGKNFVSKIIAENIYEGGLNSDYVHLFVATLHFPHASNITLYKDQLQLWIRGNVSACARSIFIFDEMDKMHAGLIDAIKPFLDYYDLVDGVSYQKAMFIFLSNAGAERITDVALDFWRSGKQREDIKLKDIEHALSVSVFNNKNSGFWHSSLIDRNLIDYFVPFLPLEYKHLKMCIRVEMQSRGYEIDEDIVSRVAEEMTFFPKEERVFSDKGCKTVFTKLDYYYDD
Test [18] has the same target. Briefly: small-molecule binders of mutant TOR1A in lysate, primary screen, cell lysate, small-molecule microarray, COS7 lysate, 635/667 nm fluorescence (AID 1150).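 Note: score pools 667 nm emission and signal to noise measuring lysate protein binding.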 To be noted: COS7 hTOR1A mutant lysate, 635 nm fluorescence, higher = more signal.
Test [19] deals with Sonic hedgehog protein (Shh). Briefly: small-molecule binders of Shh protein, primary screen, biochemical, small-molecule microarray, 635/667 nm fluorescence (AID 1151).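 Note: Shh protein binding to compounds spotted on small-molecule microarray slides; score combines spot fluorescence intensity with signal-to-noise across triplicate slides.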 The note with it: small-molecule microarray binding, 635 nm fluorescence; higher = more signal.

Activity calls are given as the source filed them. Unless noted, the rule behind the calls is not given here.

On to `COCC(=C=CC[C@@H](O)c1ccccc1OCCO)C[C@@H](O)c1ccccn1`, for which the composite z-score in test [1] was -0.415; in test [2], 0.845; in test [3], 0.287; in test [4] it was -0.853; in test [5], 0.968; in test [6] it was 0.466. Moreover, the composite z-score is 0.913 in the test with Lefty1; 0.293 in test [8]; 0.088 in [10]; -0.0795 in test [15]; 0.0737 in test [16]; 0.162 in the test with Torsin-1A (Homo sapiens) [17]. The composite z-score came out at 0.679 with Torsin-1A (Homo sapiens) [18] and 1.89 in test [19]. In addition, the z-score was -0.00359 in test [7]; -0.578 (inactive) in test [9]; -0.202 (inactive) in test [11]; 1.2 (inactive) in [12]; 1.99 (inactive) in test [13]; -0.465 (inactive) in [14].
Turning to `O=C1O[C@@H](c2ccccc2)[C@@H](c2ccccc2)N2[C@@H](c3ccc(O)cc3)[C@]3(C(=O)Nc4ccc(C#CC5(O)CCCCCC5)cc43)[C@@H](C(=O)N3CCN(c4ncccn4)CC3)[C@H]12`, the composite z-score in test [1] was 1.69; in [2], 1.22; in [3], 0.56; in test [4], 0.925; in [5], 0.642; in test [6], 0.385. In addition, the composite z-score is 0.441 in the test with Lefty1; 0.601 in test [8]; 0.149 in test [10]; 0.849 in test [15]; -0.144 in test [16]; 1.42 with Torsin-1A (Homo sapiens) [17]. The composite z-score with Torsin-1A (Homo sapiens) [18] was 0.743; in test [19], 0.358. Further, the z-score is -0.243 in [7]; 1.04 (inactive) in test [9]; -1.37 (inactive) in test [11]; -0.775 (inactive) in [12]; -0.231 (inactive) in test [13]; 0.204 (inactive) in test [14].
Regarding `COC(=O)[C@]1(Cc2ccccc2N=[N+]=[N-])N=C(c2ccc(OCCCO)cc2)O[C@@H]1c1ccccc1`, the composite z-score is 0.334 in [1]; 1.09 in test [2]; -0.141 in test [3]; 0.215 in test [4]; 0.313 in [5]; -0.101 in test [6]. Besides, the composite z-score was -0.489 in the test on Lefty1; 0.244 in test [8]; 0.0416 in test [10]; -0.189 in test [15]; 0.125 in test [16]; -0.53 in the test with Torsin-1A (Homo sapiens) [17]. The results for the composite z-score (with Torsin-1A (Homo sapiens) [18]; in test [19]) were -0.23 and -0.148, respectively. Also, the z-score in test [7] is 1.02; in test [9], -2.2 (inactive); in [11] it was -5.29 (inactive); in test [12] it was -0.566 (inactive); in [13], 2.59 (inactive); in [14], 15.8 (active).
As for `C=CCNC(=O)[C@H]1[C@@H]2C(=O)O[C@@H](c3ccccc3)[C@@H](c3ccccc3)N2[C@@H](c2ccc(O)cc2)[C@]12C(=O)N(C(=O)OCCOC)c1ccc(C#CC3(O)CCCCCC3)cc12`, the composite z-score in test [1] was 1.23; in test [2], 1.18; in [3], 0.737; in test [4], 0.485; in [5], 0.759; in test [6], 0.678. Further, the composite z-score in the test with Lefty1 is 0.218; in [8], 0.764; in [10], 0.195; in [15] it was -0.179; in test [16] it was 0.134; in the test with Torsin-1A (Homo sapiens) [17], 0.187. Moreover, the figures for the composite z-score (in the test with Torsin-1A (Homo sapiens) [18]; in test [19]) were 0.331 and 0.858, respectively. The z-score in [7] was 1.14; in test [9], -0.991 (inactive); in test [11], -1.07 (inactive); in test [12] it was -0.7 (inactive); in test [13], -0.465 (inactive); in [14], -0.804 (inactive).
For the compound `COCCOC(=O)N1C(=O)[C@@]2(c3cc(C#CCNC(N)=O)ccc31)[C@H](C(=O)N1CCCCCCC1)[C@H]1C(=O)O[C@H](c3ccccc3)[C@H](c3ccccc3)N1[C@@H]2c1ccc(OCCO)cc1`, the composite z-score in test [1] is -0.456; in test [2], 0.492; in test [3] it was 0.423; in [4], 0.577; in [5], 1.15; in [6] it was 0.126. Further, the composite z-score is 0.577 in the test with Lefty1; 0.534 in [8]; 0.0855 in test [10]; 0.32 in test [15]; 0.232 in test [16]; 0.0121 in the test with Torsin-1A (Homo sapiens) [17]. Further, the composite z-score with Torsin-1A (Homo sapiens) [18] is 0.145; in test [19], 0.438. For the same compound, the z-score in [7] was -1.6; in test [9], -1.19 (inactive); in test [11] it was -0.897 (inactive); in test [12], -1.52 (inactive); in [13], 0.22 (inactive); in [14], -0.311 (inactive).

Values taken from PubChem BioAssay.
